Measurements from PubChem BioAssay (EPA / NIEHS).
Activity calls are given as the source filed them. The calls were made as follows: active = hit-call score of the fitted dose curve at least 0.9, where 1 is the maximum; inactive = score below 0.9.

Each molecule was assayed on Intercellular Adhesion Molecule 1 (ICAM1), ICAM1 (gene 3383) (assay: LTEA_HepaRG_ICAM1: Life Technologies and Expression Analysis (LTEA) Assay for Intercellular Adhesion Molecule 1 (ICAM1) using HepaRG (AID 2283507)). Conditions: mRNA level, 48 h; actives raise or lower the signal.
Description: LTEA_HepaRG is a cell based, multiplexed-readout assay that uses HepaRG, a human liver cell line, with measurements taken at 48 hours after chemical dosing on a 96-well plate.LTEA_HepaRG_ICAM1 is one of 102 assay component(s) measured in the LTEA HepaRG cell culture assay. It is a marker of Fibrosis.Data from the assay component LTEA_HepaRG_ICAM1 was analyzed into 1 endpoint. This assay endpoint, LTEA_HepaRG_ICAM1, was analyzed with bidirectional fitting relative to DMSO as the negative control and baseline of activity. Using a type of inducible reporter, measures of mRNA induction for gain or loss-of-signal activity can be used to understand regulation of transcription factor activity. To generalize the intended target to other relatable targets, this assay endpoint is annotated to the cell adhesion molecules intended target family, where the subfamily is Immunoglobulin CAM.
A total of 1060 chemcials from the ToxCast library were tested in eight-point concentration-response experiments. Cell culture and cytotoxicity assays were conducted at Thermo Fisher Scientific's Custom Services facility (Madison, WI). A single lot of human HepaRG cells (Thermo Fisher Scientific, Frederick, MD) was used for the cell culture experiments. 96-well format collagen type I coated plates of human HepaRG cells were prepared using established methods. Briefly, cryopreserved HepaRG cells were thawed, plated at a density of approximately 100,000 cells/well in HepaRG Thaw, Plate, and General Purpose media (HPRG770, Thermo Fisher Scientific), and incubated for 48 hours. 0.5% DMSO was selected as vehicle control to balance the requisite need of DMSO in HepaRG cultures to maintain differentiation (for example, baseline metabolism, proportions of hepatocytes vs. cholangiocytes), while enabling further hepatic receptor pathway activation (for example, PXR and CAR) in response to chemical exposure. 48 hours after plating, the culture medium was replaced with HepaRG Serum-Free Incudtion Media. Cells were exposed to each test chemical in duplicate and maintained in CO2 incubators for another 48 hours. Chemical plates were thawed to room temperature and 200x concentrations of treatment groups were prepared. 8-point conentration-reponse curves were made with the highest exposure at 100 uM, followed by half-log dilutions, all in 0.5% DMSO. Each test plate contained variouse controls, induction positive controls (1mM phenobarbital), cytotoxicity positive controls ([…] aflatoxin B1), vehicle controls (0.5% DMSO), and total lysis controls (0.5% DMSO). Cell morphology images were taken using an Essen IncuCyte FLR automated microscope, with six 96-well plates imaged in about 24 minutes. Images were captured and exported and JPEG files. Spent culture media was transfered to black-well plates for the LDH assay, and remaining media was sorted at -80 C for later use. Cells were treated with RLT buffer and frozen until shipped for gene expression analysis. Total RNA was isolated from the cell suspension in 75 uL of Buffer RLT (Qiagen, Germantown, MD 20874) by Quintiles/Expression Analysis (Durham, NC) using a custom isolation procedure. Total RNA from each plate well was transferred to a preamplification plate. Fluidigm's 96.96 Dynamic ArrayTM (Fluidigm, Amsterdam, the Netherlands) technology was used for gene expression analyses by quantitative reverse transcription polymerase chain reaction (qRT-PCR, performed by Quintiles/Expression Analysis, Durham, NC)89. Standard TaqManTM Assays (Applied Biosystems/ThermoFisher Scientific, Foster City, CA) were used to assess the expression of 93 genes selected based on their selectivity and sensitivity to important hepatic receptors known to be modulated by environmental chemicals; importance in human hepatocyte functionality; and hepatotoxicity. […]
With CC(C)(O)C(=O)Nc1ccc([N+](=O)[O-])c(C(F)(F)F)c1 the AC50 was 0.0402 µM (active).
In the case of C[C@]12CCC(=O)C=C1CC[C@@H]1[C@@H]2CC[C@]2(C)C(=O)CC[C@@H]12, the outcome is reported as “inactive”.
For O=C(N[C@H]1CN2CCC1CC2)c1cc2ccoc2cn1, the outcome was “inactive”.
With CCC(C)c1cc([N+](=O)[O-])cc([N+](=O)[O-])c1O (stereo not given) the outcome was “inactive”.
With Clc1ccc(Cl)cc1 the outcome was “inactive”.
With CCCN(CCC)N=O the outcome was “inactive”.
For CCC(C)(c1ccc(O)cc1)c1ccc(O)cc1, the outcome was “inactive”.
In the case of CC#Cc1cc(C)nc(Nc2ccccc2)n1, the outcome is reported as “inactive”.
For O=C(O)C(F)(F)C(F)(F)C(F)(F)C(F)(F)C(F)(F)C(F)(F)C(F)(F)C(F)(F)C(F)(F)F, the AC50 was 22.7 µM (active).
In the case of CCC(C)(CC)c1cc(NC(=O)c2c(OC)cccc2OC)on1, the outcome is reported as “inactive”.
In the case of C[C@]12CCC(=O)C=C1CC[C@@H]1[C@@H]2CC[C@@]2(C)[C@H]1CC[C@]2(C)O, the outcome is reported as “inactive”.
With Cc1cccc(C)c1N the outcome was “inactive”.
For Cc1ccccc1O, the outcome was “inactive”.
C=CC(N)=O was tested, and the outcome was “inactive”.
In the case of CC(C)(c1ccccc1)c1ccc(O)cc1, the outcome is reported as “inactive”.
O=C(NC(=O)c1c(F)cccc1F)Nc1cc(Cl)c(OC(F)(F)C(F)F)c(Cl)c1 was tested, and the outcome was “inactive”.
In the case of CCCCCCOC(=O)c1ccccc1C(=O)OCCCCCC, the outcome is reported as “inactive”.
With CCCCCCCCCc1ccc(O)cc1 the outcome was “inactive”.
For ClC1=C(Cl)[C@]2(Cl)[C@@H]3[C@@H]4C[C@@H]([C@H]5O[C@@H]45)[C@@H]3[C@@]1(Cl)C2(Cl)Cl, the AC50 was 9.92 µM (active).
With Clc1ccc(C(c2ccccc2Cl)C(Cl)(Cl)Cl)cc1 (stereo not given) the outcome was “inactive”.
With CCSC(=O)N(CC)C1CCCCC1 the outcome was “inactive”.
With O=C(NC(=O)c1cc(F)c(F)cc1Cl)Nc1cc(F)ccc1N1CCC(C(=O)O)CC1 the outcome was “inactive”.
In the case of CCCCCCCCCC[N+](C)(C)CCCCCCCCCC, the AC50 is reported as 94.5 µM (active).
With Nc1ccc(-c2ccc(N)cc2)cc1 the outcome was “inactive”.
For CC(c1ccc(O)cc1)(c1ccc(O)cc1)c1ccc(O)cc1, the AC50 was 33.4 µM (active).
For Oc1c(Cl)c(Cl)c(Cl)c(Cl)c1Cl, the outcome was “inactive”.
Cc1cc2c3c(c1)C(c1ccccc1)=N[C@@H](NC(=O)c1ccncc1)C(=O)N3CC2 was tested, and the outcome was “inactive”.
For CCOCCOC(C)=O, the outcome was “inactive”.
For COc1ccc(O)c(C(C)(C)C)c1, the outcome was “inactive”.
With CN(C)CCO the outcome was “inactive”.
With CC(C)C(=O)OCC(C)(C)C(OC(=O)C(C)C)C(C)C (stereo not given) the outcome was “inactive”.
ClC1=C(Cl)[C@]2(Cl)[C@@H]3[C@@H](Cl)[C@H]4O[C@H]4[C@@H]3C1(Cl)C2(Cl)Cl was tested, and the outcome was “inactive”.
For Cc1ccc(O)c(C)c1, the outcome was “inactive”.
Cc1cccc([N+](=O)[O-])c1 was tested, and the outcome was “inactive”.
In the case of ClC1=C(Cl)[C@]2(Cl)[C@@H]3[C@H]4C[C@H]([C@@H]5O[C@H]45)[C@@H]3[C@@]1(Cl)C2(Cl)Cl, the AC50 is reported as 9.92 µM (active).
For Clc1ccc(C(Cl)(Cl)Cl)cc1, the outcome was “inactive”.
With Cc1cc(O)ccc1Cl the outcome was “inactive”.
With Oc1ccc(C(c2ccc(O)cc2)(C(F)(F)F)C(F)(F)F)cc1 the outcome was “inactive”.
In the case of CO/C=C(/C(=O)OC)c1ccccc1COc1cccc(C(F)(F)F)n1, the AC50 is reported as 8.33 µM (active).
In the case of ClC(Cl)=C(c1ccc(Cl)cc1)c1ccc(Cl)cc1, the outcome is reported as “inactive”.
